# The campaign covered roughly 3,200 compounds. About 75 (2%) showed an effect of 50% or more. The sample holds strong results, similar compounds and a random draw of the others, so the mix is not that of the screen.
# System: T1, S. aureus MSSA476
# T1 construct: MSSA476
# Design: species or system S. aureus MSSA476 (TSB) or V. cholerae SAD30 (LB); 384-well bacterial growth screen at 25 uM, OD600 relative to DMSO control
# Conditions: relative growth, OD600, TSB; 25 µM; inhibitor
row,SMILES,% of control remaining [%]
1,"N#CC(=Cc1c(Cl)cccc1Cl)C(=O)NCCc1ccccc1 [8-B14, 2-cyano-3-(2,6-dichlorophenyl)-N-(2-phenylethyl)prop-2-enamide]",39.834
2,"CS(=O)(=O)N1CCCc2cc(C(=O)CCl)ccc21 [10-H19, 2-chloro-1-(1-methanesulfonyl-1,2,3,4-tetrahydroquinolin-6-yl)ethan-1-one]",1.5625
3,"Cc1cc(C(=O)CCl)c(C)n1-c1ccc(C(C)C)cc1 [10-J12, 2-chloro-1-{2,5-dimethyl-1-[4-(propan-2-yl)phenyl]-1H-pyrrol-3-yl}ethan-1-one]",5.3125
4,"Cc1cc(C)n(CCCNC(=O)C(C)Cl)n1 (centres unmarked) [7-O19, 2-chloro-N-[3-(3,5-dimethyl-1H-pyrazol-1-yl)propyl]propanamide]",98.2732
5,"C=CC(=O)NCc1nc2c(s1)CCCC2 [1-G18, N-[(4,5,6,7-tetrahydro-1,3-benzothiazol-2-yl)methyl]prop-2-enamide]",119.56
6,"CCN(Cc1ccccc1)C(=O)CCl [6-O21, N-benzyl-2-chloro-N-ethylacetamide]",79.9024
7,"N#CC(=Cc1cc(F)ccc1F)C(=O)Nc1cc(Cl)ccc1Cl [8-A12, 2-cyano-N-(2,5-dichlorophenyl)-3-(2,5-difluorophenyl)prop-2-enamide]",131.12
8,"O=C(O)c1coc(C(=O)CCl)c1 [10-B07, 5-(2-chloroacetyl)furan-3-carboxylic acid]",79.6875
9,"CC1Cc2cc(C(=O)CCl)ccc2N1S(C)(=O)=O (centres unmarked) [10-A04, 2-chloro-1-(1-methanesulfonyl-2-methyl-2,3-dihydro-1H-indol-5-yl)ethan-1-one]",1.875
10,"O=C(CCl)c1cc(Cl)ccc1Cl [10-E16, 2-chloro-1-(2,5-dichlorophenyl)ethan-1-one]",80
11,"O=C(CCl)NCc1cc([N+](=O)[O-])ccc1O [4-A05, 2-chloro-N-[(2-hydroxy-5-nitrophenyl)methyl]acetamide]",92.6155
12,"O=C1C=CC(=O)N1c1ccc(F)c(Cl)c1 [10-D15, 1-(3-chloro-4-fluorophenyl)-2,5-dihydro-1H-pyrrole-2,5-dione]",109.688
13,"CC(Cl)C(=O)N1CCn2c(nn(CC(=O)N(C)C)c2=O)C1 (centres unmarked) [7-K17, 2-[7-(2-chloropropanoyl)-3-oxo-2H,3H,5H,6H,7H,8H-[1,2,4]triazolo[4,3-a]pyrazin-2-yl]-N,N-dimethylacetamide]",89.4819
14,"N#CC(=Cc1ccccc1Cl)C(=O)NCc1ccccc1 [9-F13, N-benzyl-3-(2-chlorophenyl)-2-cyanoprop-2-enamide]",78.2022
15,"C=CC(=O)N1CCC(n2nc(C)nc2O)CC1 [3-P21, 1-[4-(5-hydroxy-3-methyl-1H-1,2,4-triazol-1-yl)piperidin-1-yl]prop-2-en-1-one]",126.077
16,"O=C(CCl)N(Cc1ccc(Cl)c([N+](=O)[O-])c1)c1ccccc1 [6-H06, 2-chloro-N-[(4-chloro-3-nitrophenyl)methyl]-N-phenylacetamide]",8.195
17,"Cc1cccc(-n2c(C)cc(C(=O)CCl)c2C)c1 [10-A22, 2-chloro-1-[2,5-dimethyl-1-(3-methylphenyl)-1H-pyrrol-3-yl]ethan-1-one]",138.438
18,"CC1CSc2ccc(Cl)cc2N(C(=O)CCl)C1 (stereo not drawn) [5-J05, 2-chloro-1-(7-chloro-3-methyl-2,3,4,5-tetrahydro-1,5-benzothiazepin-5-yl)ethan-1-one]",95.4463
19,"O=C1C=CC(=O)N1c1cc(C(F)(F)F)ccc1Cl [10-G09, 1-[2-chloro-5-(trifluoromethyl)phenyl]-2,5-dihydro-1H-pyrrole-2,5-dione]",133.75
20,"c1ccc(CSSCc2ccccc2)cc1 [10-O21, [(benzyldisulfanyl)methyl]benzene]",113.125
21,"C=CC(=O)Nc1ccc(S(C)(=O)=O)cc1OCC [2-C08, N-(2-ethoxy-4-methanesulfonylphenyl)prop-2-enamide]",116.275
22,"CC(Cl)C(=O)Nc1ccc(NC(=O)c2cccs2)cc1 (centres unmarked) [6-G07, N-[4-(2-chloropropanamido)phenyl]thiophene-2-carboxamide]",112.683
23,"C=CC(=O)NC(C)c1cnc(C(F)(F)F)s1 (centres unmarked) [2-A05, N-{1-[2-(trifluoromethyl)-1,3-thiazol-5-yl]ethyl}prop-2-enamide]",119.06
24,"C=CC(=O)N(CC)Cc1cn(C)nn1 [2-O09, N-ethyl-N-[(1-methyl-1H-1,2,3-triazol-4-yl)methyl]prop-2-enamide]",106.527

row,SMILES,% of control remaining [%]
1,"CCOc1ccc(C(=O)CCl)cc1 [10-F12, 2-chloro-1-(4-ethoxyphenyl)ethan-1-one]",0.3125
2,"O=C1C=CC(=O)N1c1cccc(O)c1 [10-O07, 1-(3-hydroxyphenyl)-2,5-dihydro-1H-pyrrole-2,5-dione]",125.313
3,"O=C(CCl)NC(Cc1ccccc1)c1ccccc1F (centres unmarked) [7-N10, 2-chloro-N-[1-(2-fluorophenyl)-2-phenylethyl]acetamide]",83.5165
4,"CN(CC(=O)Nc1ccccc1Cl)C(=O)CCl [4-D05, 2-chloro-N-{[(2-chlorophenyl)carbamoyl]methyl}-N-methylacetamide]",122.344
5,"COC(=O)c1cccc(C(=O)CCl)c1 [10-I11, methyl 3-(2-chloroacetyl)benzoate]",61.5625
6,"CC(Cl)C(=O)N(Cc1ccc(Cl)cc1)Cc1cnn(C)c1 (centres unmarked) [5-P17, 2-chloro-N-[(4-chlorophenyl)methyl]-N-[(1-methyl-1H-pyrazol-4-yl)methyl]propanamide]",95.4463
7,"N#Cc1c(NC(=O)CCl)oc(-c2ccco2)c1-c1ccco1 [5-D10, 2-chloro-N-[4'-cyano-2'-(furan-2-yl)-[2,3'-bifuran]-5'-yl]acetamide]",66.6667
8,"CC(Cl)C(=O)NC(C)c1ccns1 (stereo not drawn) [6-P12, 2-chloro-N-[1-(1,2-thiazol-5-yl)ethyl]propanamide]",84.3415
9,"CC(=O)N1c2ccc(C(=O)CCl)cc2CC1C (centres unmarked) [10-I20, 1-(1-acetyl-2-methyl-2,3-dihydro-1H-indol-5-yl)-2-chloroethan-1-one]",66.25
10,"Cc1cc(C)cc(-c2cc(NC(=O)CCl)n(-c3ccccc3)n2)c1 [4-K04, 2-chloro-N-[3-(3,5-dimethylphenyl)-1-phenyl-1H-pyrazol-5-yl]acetamide]",80.4192
11,"O=C(CCl)c1cc2c3c(c1)CC(=O)N3CCC2 [10-G16, 6-(2-chloroacetyl)-1-azatricyclo[6.3.1.0,4,12]dodeca-4(12),5,7-trien-2-one]",130.938
12,"C=CC(=O)NC1CCN(c2nnnn2C)CC1 [3-G06, N-[1-(1-methyl-1H-1,2,3,4-tetrazol-5-yl)piperidin-4-yl]prop-2-enamide]",85.677
13,"CN(c1ccc(C(=O)CCl)cc1)S(C)(=O)=O [10-F19, N-[4-(2-chloroacetyl)phenyl]-N-methylmethanesulfonamide]",-0.3125
14,"CC(C)C(=O)Nc1ccc(C(=O)CCl)cc1 [10-D04, N-[4-(2-chloroacetyl)phenyl]-2-methylpropanamide]",4.6875
15,"C=CC(=O)NCc1ccc(C(=O)N2CCC[C@@H]2C(N)=O)cc1 [3-L22, (2R)-1-{4-[(prop-2-enamido)methyl]benzoyl}pyrrolidine-2-carboxamide]",98.2151
16,"C=CC(=O)N1CCc2c(nnn2CCOC)C1 [1-N05, 1-[1-(2-methoxyethyl)-1H,4H,5H,6H,7H-[1,2,3]triazolo[4,5-c]pyridin-5-yl]prop-2-en-1-one]",84.7473
17,"O=C(CCl)NC1CCS(=O)(=O)c2ccc(F)cc21 (stereo not drawn) [7-H06, 2-chloro-N-(6-fluoro-1,1-dioxo-3,4-dihydro-2H-1lambda6-benzothiopyran-4-yl)acetamide]",94.1915
18,"N#CC(=Cc1ccc(Cl)cc1)C(=O)Nc1ccncc1 [8-K20, 3-(4-chlorophenyl)-2-cyano-N-(pyridin-4-yl)prop-2-enamide]",95.6017
19,"Cl.O=C(CCl)NCC(c1ccccc1Cl)N1CCCC1 (centres unmarked) [6-G17, 2-chloro-N-[2-(2-chlorophenyl)-2-(pyrrolidin-1-yl)ethyl]acetamide hydrochloride]",101.415
20,"N#CC(C(=O)CCl)=C1NC(C23CC4CC(CC(C4)C2)C3)=CS1 [10-F14, 2-[4-(adamantan-1-yl)-2,3-dihydro-1,3-thiazol-2-ylidene]-4-chloro-3-oxobutanenitrile]",42.1875
21,"N#CC(=Cc1ccc(F)c(F)c1)C(=O)NC1CCCCC1 [9-J22, 2-cyano-N-cyclohexyl-3-(3,4-difluorophenyl)prop-2-enamide]",94.0824
22,"C=CC(=O)NCCc1ccccc1OC [2-O03, N-[2-(2-methoxyphenyl)ethyl]prop-2-enamide]",95.7354
23,"N#CC(=Cc1cccc(Cl)c1Cl)C(=O)NCCc1ccccc1 [8-J06, 2-cyano-3-(2,3-dichlorophenyl)-N-(2-phenylethyl)prop-2-enamide]",0.6639
